Experiments:
Experiment in all cases: log2 ratio of Biotin-Ahx-Ub-VS probe labelling (fragment/DMSO); higher = less target engagement (more negative = stronger competition), active = hit call of the paper (q ≤ 0.05, log2 ratio ≤ -1)
Conditions in all cases: compound concentration: 200 uM; treatment time: 3 h
USP34 = USP34 (UniProt Q70CQ2)
Outline: (§1)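 Labelled DUBs from HEK293T lysate were NeutrAvidin-enriched, digested with LysC and trypsin, and run by diaPASEF LC-MS/MS. Before that, each 495 µg sample in Tris/CHAPS/IGEPAL buffer with protease inhibitors was treated in triplicate with fragment at 200 µM or vehicle for 3 h, then with Biotin-Ahx-Ub-VS at 0.5 µM final for 1 h. Values are average log2 ratios of fragment over vehicle by unpaired t-test, based on global-median-normalised Spectronaut label-free quantities from proteins with ≥2 unique peptides.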

USP36 = target: T1, USP36 (UniProt Q9P275)
T1 sequence (whole entry): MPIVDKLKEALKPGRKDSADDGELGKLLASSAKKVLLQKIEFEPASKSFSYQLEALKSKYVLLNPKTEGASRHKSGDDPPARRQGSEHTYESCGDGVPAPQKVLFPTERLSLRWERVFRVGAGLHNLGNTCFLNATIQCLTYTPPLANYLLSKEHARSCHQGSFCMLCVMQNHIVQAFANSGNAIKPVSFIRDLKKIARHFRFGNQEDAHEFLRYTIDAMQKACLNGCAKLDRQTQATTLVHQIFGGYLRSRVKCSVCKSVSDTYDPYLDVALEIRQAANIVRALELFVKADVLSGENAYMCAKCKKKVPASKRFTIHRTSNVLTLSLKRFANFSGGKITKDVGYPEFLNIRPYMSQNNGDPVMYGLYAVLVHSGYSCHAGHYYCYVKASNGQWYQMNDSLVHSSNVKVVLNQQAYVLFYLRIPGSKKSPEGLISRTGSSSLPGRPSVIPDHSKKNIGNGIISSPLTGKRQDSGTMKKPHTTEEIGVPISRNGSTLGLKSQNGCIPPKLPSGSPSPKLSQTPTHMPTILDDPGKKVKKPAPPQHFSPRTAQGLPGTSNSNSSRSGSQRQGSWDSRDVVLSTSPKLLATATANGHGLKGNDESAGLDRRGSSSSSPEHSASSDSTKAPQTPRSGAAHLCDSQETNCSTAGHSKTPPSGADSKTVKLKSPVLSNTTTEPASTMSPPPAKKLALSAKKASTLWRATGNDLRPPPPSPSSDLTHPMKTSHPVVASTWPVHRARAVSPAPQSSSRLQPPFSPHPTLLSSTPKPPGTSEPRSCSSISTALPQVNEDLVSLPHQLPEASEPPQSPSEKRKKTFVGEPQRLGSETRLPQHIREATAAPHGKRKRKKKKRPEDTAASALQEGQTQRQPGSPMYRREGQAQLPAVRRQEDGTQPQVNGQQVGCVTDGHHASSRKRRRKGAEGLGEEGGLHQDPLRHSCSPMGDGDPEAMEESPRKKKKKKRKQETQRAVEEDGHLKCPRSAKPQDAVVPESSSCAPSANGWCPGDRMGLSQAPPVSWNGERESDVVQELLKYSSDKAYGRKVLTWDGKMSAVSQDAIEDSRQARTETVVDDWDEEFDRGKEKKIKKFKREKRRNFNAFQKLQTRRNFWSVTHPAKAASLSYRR
Outline: as §1

USP38 = target: T2, USP38 (UniProt Q8NB14)
T2 sequence (whole entry): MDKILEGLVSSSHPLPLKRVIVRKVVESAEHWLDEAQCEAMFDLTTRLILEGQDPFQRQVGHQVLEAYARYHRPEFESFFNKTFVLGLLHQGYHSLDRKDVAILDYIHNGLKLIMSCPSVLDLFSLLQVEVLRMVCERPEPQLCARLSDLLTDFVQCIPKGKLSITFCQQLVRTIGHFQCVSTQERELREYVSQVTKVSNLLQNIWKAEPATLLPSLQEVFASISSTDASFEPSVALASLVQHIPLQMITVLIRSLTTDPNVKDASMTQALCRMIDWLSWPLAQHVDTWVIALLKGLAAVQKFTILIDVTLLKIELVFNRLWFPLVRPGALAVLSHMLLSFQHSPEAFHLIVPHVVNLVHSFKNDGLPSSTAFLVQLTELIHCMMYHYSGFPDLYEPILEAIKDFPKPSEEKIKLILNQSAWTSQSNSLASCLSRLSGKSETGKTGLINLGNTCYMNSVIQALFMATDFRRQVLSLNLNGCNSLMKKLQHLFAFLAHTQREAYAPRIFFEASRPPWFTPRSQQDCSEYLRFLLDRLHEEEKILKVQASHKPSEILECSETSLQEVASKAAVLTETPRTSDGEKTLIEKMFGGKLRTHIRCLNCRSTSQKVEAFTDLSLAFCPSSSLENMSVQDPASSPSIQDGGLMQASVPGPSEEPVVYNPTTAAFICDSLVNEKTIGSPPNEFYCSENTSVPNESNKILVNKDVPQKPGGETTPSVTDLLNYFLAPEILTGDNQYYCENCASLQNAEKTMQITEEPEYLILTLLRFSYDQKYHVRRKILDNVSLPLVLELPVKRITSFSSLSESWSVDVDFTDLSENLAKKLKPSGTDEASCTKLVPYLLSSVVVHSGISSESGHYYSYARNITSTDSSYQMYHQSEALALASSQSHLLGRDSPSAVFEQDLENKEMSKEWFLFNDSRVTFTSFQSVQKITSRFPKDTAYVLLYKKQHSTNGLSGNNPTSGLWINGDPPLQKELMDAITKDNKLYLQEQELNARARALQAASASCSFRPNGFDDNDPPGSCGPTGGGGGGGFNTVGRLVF
Outline: as §1

USP39 = target: T3, USP39 (UniProt Q53GS9)
T3 sequence (whole entry): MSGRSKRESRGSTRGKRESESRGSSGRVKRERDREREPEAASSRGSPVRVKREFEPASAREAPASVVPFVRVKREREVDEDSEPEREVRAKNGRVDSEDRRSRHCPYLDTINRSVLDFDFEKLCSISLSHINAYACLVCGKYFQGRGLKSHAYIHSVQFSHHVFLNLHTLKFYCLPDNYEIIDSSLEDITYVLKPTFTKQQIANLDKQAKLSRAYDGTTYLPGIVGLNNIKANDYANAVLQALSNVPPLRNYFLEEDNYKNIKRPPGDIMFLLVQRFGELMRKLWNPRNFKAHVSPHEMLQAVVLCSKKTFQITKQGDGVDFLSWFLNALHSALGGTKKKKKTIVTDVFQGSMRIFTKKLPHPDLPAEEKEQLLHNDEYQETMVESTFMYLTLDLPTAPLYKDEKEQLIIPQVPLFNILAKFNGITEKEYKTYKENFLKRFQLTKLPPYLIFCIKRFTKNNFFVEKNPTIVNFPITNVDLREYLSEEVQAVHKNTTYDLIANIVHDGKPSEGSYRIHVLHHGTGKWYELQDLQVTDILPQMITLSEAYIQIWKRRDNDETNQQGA
Outline: as §1

USP4 = target: T4, USP4 (UniProt Q13107)
T4 sequence (whole entry): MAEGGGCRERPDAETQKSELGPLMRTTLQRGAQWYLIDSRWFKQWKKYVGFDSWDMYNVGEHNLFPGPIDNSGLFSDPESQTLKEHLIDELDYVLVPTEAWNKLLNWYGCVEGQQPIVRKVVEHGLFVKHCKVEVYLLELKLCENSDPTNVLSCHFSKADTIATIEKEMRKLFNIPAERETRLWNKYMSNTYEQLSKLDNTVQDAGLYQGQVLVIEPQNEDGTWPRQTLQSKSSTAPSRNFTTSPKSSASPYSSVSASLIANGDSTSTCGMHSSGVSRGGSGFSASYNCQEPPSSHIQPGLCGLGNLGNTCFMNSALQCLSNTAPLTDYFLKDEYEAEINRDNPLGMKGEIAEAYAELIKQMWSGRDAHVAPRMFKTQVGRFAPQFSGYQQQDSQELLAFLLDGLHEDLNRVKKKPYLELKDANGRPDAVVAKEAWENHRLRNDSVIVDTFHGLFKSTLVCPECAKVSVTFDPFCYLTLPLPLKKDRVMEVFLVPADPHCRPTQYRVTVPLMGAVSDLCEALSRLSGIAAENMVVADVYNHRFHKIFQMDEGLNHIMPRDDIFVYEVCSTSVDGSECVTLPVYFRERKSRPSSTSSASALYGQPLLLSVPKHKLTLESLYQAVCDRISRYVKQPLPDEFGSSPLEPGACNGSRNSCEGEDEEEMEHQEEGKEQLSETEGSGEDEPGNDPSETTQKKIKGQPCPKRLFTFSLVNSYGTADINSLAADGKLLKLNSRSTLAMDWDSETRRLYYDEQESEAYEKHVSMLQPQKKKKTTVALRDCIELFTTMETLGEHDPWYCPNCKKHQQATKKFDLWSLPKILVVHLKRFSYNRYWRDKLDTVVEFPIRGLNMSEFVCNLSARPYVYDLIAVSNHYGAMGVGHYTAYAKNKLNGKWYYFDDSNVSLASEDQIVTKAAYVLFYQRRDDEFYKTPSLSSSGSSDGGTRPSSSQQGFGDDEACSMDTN
Outline: as §1

Measured: log2 ratio of Biotin-Ahx-Ub-VS probe labelling

Sequence of USP34 (Q70CQ2 whole entry, the tested form may be a part): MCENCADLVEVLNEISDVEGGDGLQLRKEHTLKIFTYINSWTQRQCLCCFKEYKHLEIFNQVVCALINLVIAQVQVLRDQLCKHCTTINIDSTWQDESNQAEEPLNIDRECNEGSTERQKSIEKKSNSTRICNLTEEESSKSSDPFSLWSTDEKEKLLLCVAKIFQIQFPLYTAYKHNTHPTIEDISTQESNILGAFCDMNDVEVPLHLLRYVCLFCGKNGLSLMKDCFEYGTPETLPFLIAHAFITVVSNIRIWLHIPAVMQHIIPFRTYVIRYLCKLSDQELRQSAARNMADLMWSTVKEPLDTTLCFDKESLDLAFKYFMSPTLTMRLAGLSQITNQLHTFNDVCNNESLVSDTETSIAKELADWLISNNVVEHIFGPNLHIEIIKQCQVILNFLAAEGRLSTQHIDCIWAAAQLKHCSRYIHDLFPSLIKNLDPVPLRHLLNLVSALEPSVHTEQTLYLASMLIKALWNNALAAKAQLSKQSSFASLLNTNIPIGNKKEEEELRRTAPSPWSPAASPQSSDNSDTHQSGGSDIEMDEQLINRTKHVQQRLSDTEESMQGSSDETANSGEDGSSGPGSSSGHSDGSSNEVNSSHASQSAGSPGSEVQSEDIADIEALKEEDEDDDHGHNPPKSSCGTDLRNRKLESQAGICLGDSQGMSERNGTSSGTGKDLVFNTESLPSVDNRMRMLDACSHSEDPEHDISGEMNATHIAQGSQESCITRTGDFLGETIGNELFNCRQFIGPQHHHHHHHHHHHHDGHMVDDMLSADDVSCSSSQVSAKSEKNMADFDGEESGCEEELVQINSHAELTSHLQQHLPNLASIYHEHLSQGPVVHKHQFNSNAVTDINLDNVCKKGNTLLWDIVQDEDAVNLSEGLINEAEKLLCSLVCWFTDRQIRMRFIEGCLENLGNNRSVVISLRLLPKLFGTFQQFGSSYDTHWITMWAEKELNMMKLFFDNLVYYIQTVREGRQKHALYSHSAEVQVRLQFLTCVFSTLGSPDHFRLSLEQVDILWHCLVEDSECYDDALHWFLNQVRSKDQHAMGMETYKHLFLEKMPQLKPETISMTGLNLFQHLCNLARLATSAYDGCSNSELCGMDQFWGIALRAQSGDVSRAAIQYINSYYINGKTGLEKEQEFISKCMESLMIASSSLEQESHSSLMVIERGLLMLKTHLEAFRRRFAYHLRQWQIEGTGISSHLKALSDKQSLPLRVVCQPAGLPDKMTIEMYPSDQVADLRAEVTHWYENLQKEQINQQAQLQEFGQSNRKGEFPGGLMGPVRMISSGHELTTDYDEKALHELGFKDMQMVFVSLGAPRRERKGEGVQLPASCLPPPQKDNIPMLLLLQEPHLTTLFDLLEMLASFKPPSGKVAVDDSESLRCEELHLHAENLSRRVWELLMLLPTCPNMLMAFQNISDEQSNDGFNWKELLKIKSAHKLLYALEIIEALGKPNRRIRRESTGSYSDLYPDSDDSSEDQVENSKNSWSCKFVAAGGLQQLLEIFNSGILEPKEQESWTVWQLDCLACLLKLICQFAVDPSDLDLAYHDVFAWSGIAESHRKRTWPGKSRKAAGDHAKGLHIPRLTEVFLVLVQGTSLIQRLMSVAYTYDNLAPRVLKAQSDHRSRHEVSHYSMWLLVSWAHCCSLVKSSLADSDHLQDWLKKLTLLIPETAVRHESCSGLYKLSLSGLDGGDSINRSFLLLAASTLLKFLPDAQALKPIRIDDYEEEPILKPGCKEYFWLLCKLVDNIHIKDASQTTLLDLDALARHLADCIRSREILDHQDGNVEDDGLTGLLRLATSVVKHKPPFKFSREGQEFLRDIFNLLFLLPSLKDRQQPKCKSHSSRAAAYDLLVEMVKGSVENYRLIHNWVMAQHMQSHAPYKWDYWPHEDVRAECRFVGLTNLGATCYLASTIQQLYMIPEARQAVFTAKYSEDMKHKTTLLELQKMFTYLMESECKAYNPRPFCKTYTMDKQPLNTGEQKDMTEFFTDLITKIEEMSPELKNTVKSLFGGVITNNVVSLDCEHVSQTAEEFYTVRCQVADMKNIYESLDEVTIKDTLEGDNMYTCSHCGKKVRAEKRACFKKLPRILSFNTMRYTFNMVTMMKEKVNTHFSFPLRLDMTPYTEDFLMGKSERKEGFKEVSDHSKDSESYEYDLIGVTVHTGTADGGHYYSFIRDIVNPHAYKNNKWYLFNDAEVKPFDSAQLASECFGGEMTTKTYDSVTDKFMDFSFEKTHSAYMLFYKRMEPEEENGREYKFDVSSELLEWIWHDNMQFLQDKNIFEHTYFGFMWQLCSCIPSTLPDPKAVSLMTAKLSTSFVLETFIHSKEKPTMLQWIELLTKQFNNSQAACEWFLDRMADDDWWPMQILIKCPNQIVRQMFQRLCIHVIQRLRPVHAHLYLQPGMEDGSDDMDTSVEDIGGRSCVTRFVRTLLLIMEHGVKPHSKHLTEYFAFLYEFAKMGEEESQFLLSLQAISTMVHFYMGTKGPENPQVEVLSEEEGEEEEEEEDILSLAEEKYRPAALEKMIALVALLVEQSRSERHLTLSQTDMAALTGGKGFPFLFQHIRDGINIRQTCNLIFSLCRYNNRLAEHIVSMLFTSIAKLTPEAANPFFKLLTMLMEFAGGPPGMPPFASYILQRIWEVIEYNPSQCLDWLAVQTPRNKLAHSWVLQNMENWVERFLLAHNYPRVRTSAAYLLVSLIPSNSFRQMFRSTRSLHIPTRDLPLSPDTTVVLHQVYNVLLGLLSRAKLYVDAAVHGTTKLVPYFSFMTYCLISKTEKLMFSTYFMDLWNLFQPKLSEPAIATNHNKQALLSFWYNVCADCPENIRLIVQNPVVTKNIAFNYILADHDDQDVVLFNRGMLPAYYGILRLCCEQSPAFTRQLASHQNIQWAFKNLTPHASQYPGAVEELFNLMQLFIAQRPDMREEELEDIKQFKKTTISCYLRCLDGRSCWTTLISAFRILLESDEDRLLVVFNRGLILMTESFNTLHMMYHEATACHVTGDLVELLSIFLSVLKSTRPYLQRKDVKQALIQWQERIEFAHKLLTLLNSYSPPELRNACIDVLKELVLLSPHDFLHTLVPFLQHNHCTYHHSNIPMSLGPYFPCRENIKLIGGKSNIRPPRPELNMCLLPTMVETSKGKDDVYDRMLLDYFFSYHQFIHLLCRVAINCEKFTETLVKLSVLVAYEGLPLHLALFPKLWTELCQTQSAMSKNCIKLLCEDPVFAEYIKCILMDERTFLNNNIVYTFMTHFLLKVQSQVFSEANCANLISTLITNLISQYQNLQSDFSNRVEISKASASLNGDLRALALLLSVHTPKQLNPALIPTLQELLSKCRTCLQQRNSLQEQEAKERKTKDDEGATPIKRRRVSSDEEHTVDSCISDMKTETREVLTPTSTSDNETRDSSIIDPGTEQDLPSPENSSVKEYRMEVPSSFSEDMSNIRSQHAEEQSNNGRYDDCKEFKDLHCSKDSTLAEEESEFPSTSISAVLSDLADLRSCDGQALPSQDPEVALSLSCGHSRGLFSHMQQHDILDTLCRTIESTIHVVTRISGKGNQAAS

O=C(CCl)N1CCC(C(=O)N2CCCCCC2)CC1
inactive: USP34 -0.0554 | USP36 -0.258 | USP38 -0.135 | USP39 -0.143 | USP4 0.128

Source: the supplement of paper PMC11732987, “Enantioselective OTUD7B fragment discovery through chemoproteomics screening and high-throughput optimisation” (Communications Chemistry, 2025)
